We go through nine compounds from PubChem BioAssay (NCI).

This is part of a sample that, as a whole, favours compounds with a hit. Of some 83,000 tested, about 20% had one in any assay.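 Compound tested at a single concentration for 48 hours in 96-well plates; a percent growth value below 10 was scored as active.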 Unmarked numbers belong to inactive results. The source made the active and inactive calls.

Test systems include SR leukemia; RPMI-8226 leukemia; OVCAR-8 ovarian; OVCAR-5 ovarian; SK-OV-3 ovarian; IGROV1 ovarian; OVCAR-3 ovarian; HS 578T breast; NCI/ADR-RES ovarian; T-47D breast; BT-549 breast; MDA-MB-435 melanoma; SW-620 colon; MCF7 breast; HCT-116 colon; HCC-2998 colon; KM12 colon; OVCAR-4 ovarian.
Holding throughout (experiment): NCI-60 one-dose screen, 48 h (100 = growth as untreated, 0 = no growth, -100 = all killed)
Common to all, as to settings: 10 µM unless noted

Take `CCCCCCCC(=O)SCC/C=C/[C@@H]1CC(=O)NCc2cccc(n2)CN(Cc2ccc3ccccc3c2)CC(=O)N[C@@H](C(C)C)C(=O)O1`: the growth in the test on SR leukemia is 3.23% (active); in the test on RPMI-8226 leukemia it was 32.6%; in the test on OVCAR-8 ovarian it was 22.7%; in the test with OVCAR-5 ovarian, 26.2%; with SK-OV-3 ovarian it was 24.5%; with IGROV1 ovarian it was 53.2%. The growth with OVCAR-3 ovarian is 47.3%; with HS 578T breast it was 34.9%; in the test on NCI/ADR-RES ovarian, 30.8%; with T-47D breast, 44.5%; in the test on BT-549 breast, 88.1%; with MDA-MB-435 melanoma, 37.4%. The growth is 76.8% in the test on SW-620 colon; 26.5% in the test on MCF7 breast; 5.36% (active) in the test with HCT-116 colon; 49.5% in the test with HCC-2998 colon; 38.8% with KM12 colon.
Regarding `Brc1ccc2[nH]cc(-c3nc(-c4c[nH]c5ncccc45)cs3)c2c1`, the growth was 9.23% (active) in the test with SR leukemia; 39.9% in the test with RPMI-8226 leukemia; 46.3% with OVCAR-8 ovarian; 63.7% in the test with OVCAR-5 ovarian; 55% in the test with SK-OV-3 ovarian; 23.1% in the test with IGROV1 ovarian. The growth with OVCAR-3 ovarian is 52.4%; with HS 578T breast, 71.8%; in the test on NCI/ADR-RES ovarian, 32.7%; in the test on T-47D breast it was 59.8%; in the test on BT-549 breast, 58.7%; in the test on MDA-MB-435 melanoma, 40.6%. Moreover, the growth with SW-620 colon is 6.36% (active); in the test with MCF7 breast, 32.3%; in the test on HCT-116 colon, 17.5%; with HCC-2998 colon it was 60.2%; in the test on KM12 colon, 21.3%.
For the compound `Cn1c(=O)c2c(ncn2CC(=O)Nc2ccc(S(N)(=O)=O)cc2)n(C)c1=O`, the growth in the test with SR leukemia is 105%; with RPMI-8226 leukemia it was 99.9%; in the test with OVCAR-8 ovarian it was 105%; in the test with OVCAR-5 ovarian it was 105%; in the test on SK-OV-3 ovarian, 87.8%; in the test with IGROV1 ovarian, 112%. The growth with OVCAR-3 ovarian is 106%; in the test on HS 578T breast it was 101%; in the test on NCI/ADR-RES ovarian, 106%; in the test with T-47D breast it was 93.2%; with BT-549 breast it was 92.8%; with MDA-MB-435 melanoma, 108%. For the same compound, the growth in the test with SW-620 colon is 103%; with MCF7 breast, 98.6%; in the test on HCT-116 colon, 92.7%; with HCC-2998 colon, 114%; in the test with KM12 colon it was 101%.
As to `Nc1ccc(Br)cn1`, the growth in the test with SR leukemia is 98.9%; with RPMI-8226 leukemia, 101%; in the test with OVCAR-8 ovarian, 102%; with OVCAR-5 ovarian, 93%; in the test on OVCAR-4 ovarian, 101%; in the test on IGROV1 ovarian it was 110%. Besides, the growth was 99.5% in the test on HS 578T breast; 103% in the test on NCI/ADR-RES ovarian; 98.7% with T-47D breast; 94.7% in the test with BT-549 breast; 113% in the test with MDA-MB-435 melanoma; 104% in the test with SW-620 colon. The growth in the test with MCF7 breast is 110%; in the test on HCT-116 colon it was 96.4%; in the test on HCC-2998 colon, 98.1%.
Consider `O=C(/C=C/c1cccc(O)c1)c1ccccc1O`, for which the growth with SR leukemia is 36%; in the test on RPMI-8226 leukemia, 28%; in the test on OVCAR-8 ovarian, 92.9%; with OVCAR-5 ovarian it was 99.4%; with SK-OV-3 ovarian, 107%; in the test on IGROV1 ovarian it was 66.7%. For the same compound, the growth is 93.5% in the test on OVCAR-3 ovarian; 86.9% in the test with HS 578T breast; 86.6% in the test with NCI/ADR-RES ovarian; 91.2% in the test on T-47D breast; 85.2% with BT-549 breast; 76% in the test on MDA-MB-435 melanoma. Moreover, the growth in the test on SW-620 colon is 86.3%; with MCF7 breast, 63.5%; with HCT-116 colon, 78.1%; in the test on HCC-2998 colon it was 98%; in the test with KM12 colon it was 72.5%.
`COc1ccc2[nH]cc(-c3nc(-c4c[nH]c5ncccc45)cs3)c2c1`: the growth was -7.54% (active) in the test with SR leukemia; 40.9% with RPMI-8226 leukemia; 44.8% with OVCAR-8 ovarian; 81.5% in the test on OVCAR-5 ovarian; 41.4% in the test with SK-OV-3 ovarian; 30.7% in the test with IGROV1 ovarian. Further, the growth in the test with OVCAR-3 ovarian is 50.6%; with HS 578T breast it was 57.5%; in the test with NCI/ADR-RES ovarian it was 47%; in the test on T-47D breast it was 67.1%; in the test with BT-549 breast it was 36.8%; with MDA-MB-435 melanoma it was 54%. In addition, the growth in the test with SW-620 colon is 19%; in the test with MCF7 breast, 32.5%; with HCT-116 colon, 18.1%; in the test on HCC-2998 colon, 70.4%; in the test on KM12 colon, 25.3%.
For `COC(=O)[C@]12CC[C@@H](C(=O)/C=C/c3cccnc3)[C@@H]1[C@H]1CC[C@@H]3[C@@]4(C)C/C(=C/c5cccnc5)C(=O)C(C)(C)[C@@H]4CC[C@@]3(C)[C@]1(C)CC2`, the growth in the test on SR leukemia is -14.1% (active); in the test on RPMI-8226 leukemia, -28.7% (active); with OVCAR-8 ovarian, -34.3% (active); with OVCAR-5 ovarian, -62.7% (active); in the test with OVCAR-4 ovarian, -39.2% (active); with IGROV1 ovarian it was -87.9% (active). The growth is -93.2% (active) with OVCAR-3 ovarian; -49.1% (active) in the test on HS 578T breast; -43.6% (active) in the test with T-47D breast; -92.1% (active) with BT-549 breast; -69.7% (active) in the test with MDA-MB-435 melanoma; -67.3% (active) in the test with SW-620 colon. Besides, the growth with MCF7 breast was -54.2% (active); in the test on HCT-116 colon it was -87.4% (active); in the test on HCC-2998 colon, -55.5% (active); in the test with KM12 colon it was -75% (active).
Consider `Cc1cc(Nc2ccc(F)cc2)nc(N2CCN(c3ccnc4cc(Cl)ccc34)CC2)n1`, for which the growth in the test with SR leukemia was 2.7% (active); with RPMI-8226 leukemia, 12.5%; in the test with OVCAR-8 ovarian it was 31.9%; with OVCAR-5 ovarian it was 8.2% (active); in the test with SK-OV-3 ovarian, 46.8%; in the test with IGROV1 ovarian, 31.6%. For the same compound, the growth with OVCAR-3 ovarian was 24.1%; in the test with HS 578T breast, 39.3%; with NCI/ADR-RES ovarian, 13.5%; in the test with T-47D breast it was 10.8%; in the test with BT-549 breast, 47.5%; in the test on MDA-MB-435 melanoma it was 13.2%. In addition, the growth with SW-620 colon was 23.1%; in the test with MCF7 breast it was 9.35% (active); in the test with HCT-116 colon, 4.86% (active); with HCC-2998 colon it was 25.8%; with KM12 colon, 21.6%.
As for `COc1cc2[nH]c(C(=O)c3cc(OC)c(OC)c(OC)c3)c(N)c2cc1C#CC1CC1`, the growth with SR leukemia was 13.4%; in the test with RPMI-8226 leukemia it was 47.6%; in the test with OVCAR-8 ovarian it was 55.7%; in the test with OVCAR-5 ovarian, 38.4%; in the test with SK-OV-3 ovarian, 32.4%; with IGROV1 ovarian, 42.1%. The growth in the test with OVCAR-3 ovarian was 2.8% (active); with HS 578T breast, -1.8% (active); with NCI/ADR-RES ovarian it was 27.7%; with T-47D breast, 32.8%; in the test on BT-549 breast, 53.4%; in the test on MDA-MB-435 melanoma, 2.06% (active). In addition, the growth with SW-620 colon is 22.5%; with MCF7 breast, 17.6%; with HCT-116 colon it was 19.1%; in the test with HCC-2998 colon, 66.1%; in the test on KM12 colon it was 18%.
